Among the data in PubChem BioAssay (NCI) are growth values, retold here.

This is part of a sample that, as a whole, favours compounds with a hit. Of some 83,000 tested, about 20% had one in any assay.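 Assay: single dose, 48 h. Readout: percent growth (0 = no net growth; negative = cell death). Active: <10.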 Unmarked numbers belong to inactive results. The source made the active and inactive calls.

Some test systems named below: RPMI-8226 leukemia; OVCAR-8 ovarian; OVCAR-5 ovarian; OVCAR-4 ovarian; SK-OV-3 ovarian; IGROV1 ovarian; OVCAR-3 ovarian; HS 578T breast; NCI/ADR-RES ovarian; SR leukemia.
Holding throughout (test): NCI-60 one-dose screen, 48 h (100 = growth as untreated, 0 = no growth, -100 = all killed)
Holding throughout (settings): 10 µM unless noted

`COc1cc(-c2nn(-c3cccc(NC(=O)c4ccc(Cl)c(C(F)(F)F)c4)c3)cc2-c2ccncc2)ccc1Cl`: the growth was 25.4% with RPMI-8226 leukemia; 38.9% in the assay with OVCAR-8 ovarian; 91.3% in the assay with OVCAR-5 ovarian; 66% with OVCAR-4 ovarian; 64.3% in the assay on SK-OV-3 ovarian; 48.9% in the assay with IGROV1 ovarian. The figures for the growth in the assay on OVCAR-3 ovarian, with HS 578T breast and in the assay on NCI/ADR-RES ovarian were 19.5%, 34.7% and 13.4%, respectively.

As to `COc1ccc(-c2c(N)n[nH]c2-c2cc3c(c(OC)c2OC)OCO3)cc1`, the growth with RPMI-8226 leukemia was 57.5%; in the assay on OVCAR-8 ovarian, 104%; with OVCAR-5 ovarian, 85.5%; in the assay on OVCAR-4 ovarian it was 99.1%; in the assay on SK-OV-3 ovarian it was 106%; in the assay on IGROV1 ovarian, 96.4%. Besides, the growth is 108% in the assay on OVCAR-3 ovarian and 83.3% with HS 578T breast.

As to `COc1cc(Cn2cc3c(c2)-c2oncc2CC3)cc(OC)c1OC`, the growth in the assay on SR leukemia is 11.3%; in the assay with OVCAR-8 ovarian, 16.6%; in the assay with OVCAR-5 ovarian, 41.2%; with SK-OV-3 ovarian, -5.27% (active); in the assay on IGROV1 ovarian, 1.48% (active); with OVCAR-3 ovarian it was -40.5% (active). The growth was 7.08% (active) with HS 578T breast and -13.9% (active) with NCI/ADR-RES ovarian.

`Cc1ccc(S(=O)(=O)NCCNc2nccc(-c3c(-c4ccc(O)cc4)nc4sccn34)n2)cc1`: the growth is 85.9% in the assay with RPMI-8226 leukemia; 89.3% in the assay on OVCAR-8 ovarian; 135% with OVCAR-5 ovarian; 102% with OVCAR-4 ovarian; 107% with SK-OV-3 ovarian; 97.1% with IGROV1 ovarian. Further, the growth with OVCAR-3 ovarian was 110%; in the assay with HS 578T breast it was 106%; in the assay with NCI/ADR-RES ovarian it was 97.8%.

Regarding `O=C(O)/C=C/C(=O)c1ccc(Cl)cc1`, the growth in the assay on RPMI-8226 leukemia was 115%; with OVCAR-8 ovarian, 95.9%; in the assay on OVCAR-5 ovarian it was 115%; in the assay with OVCAR-4 ovarian, 116%; with SK-OV-3 ovarian it was 107%; in the assay on IGROV1 ovarian, 114%. The growth was 105% with OVCAR-3 ovarian, 119% in the assay with HS 578T breast and 109% in the assay with NCI/ADR-RES ovarian.

Consider `COc1ccc(-c2c(N)n[nH]c2-c2cc(OC)c3c(c2)OCCO3)cc1`, for which the growth in the assay with SR leukemia was -6.97% (active); in the assay on OVCAR-8 ovarian, 83.5%; in the assay with OVCAR-4 ovarian it was 101%; in the assay with SK-OV-3 ovarian it was 90.2%; with IGROV1 ovarian, 85.9%; in the assay with OVCAR-3 ovarian it was 76.2%. Further, the growth in the assay with HS 578T breast is 86.2%; with NCI/ADR-RES ovarian, 63.8%.

In the case of `C=C1CCC2C(C)(CO)C(O)CCC2(C)C1CC(NCc1ccccc1)C1=CCOC1=O` (configuration not stated), the growth was 99.8% with SR leukemia; 94% in the assay with OVCAR-8 ovarian; 94.3% with OVCAR-5 ovarian; 105% in the assay on SK-OV-3 ovarian; 102% with IGROV1 ovarian; 105% with OVCAR-3 ovarian. The results for the growth in the assay on HS 578T breast and in the assay with NCI/ADR-RES ovarian were 104% and 95.9%, respectively.

As to `COc1ccc(C2C(C#N)=C(N)Oc3c2ccc2ccccc32)cc1` (configuration not stated), the growth was 37.4% in the assay on SR leukemia; 73.3% in the assay with OVCAR-5 ovarian; 62.3% in the assay with OVCAR-4 ovarian; 57.8% in the assay on SK-OV-3 ovarian; 41% with IGROV1 ovarian; 15.4% in the assay with OVCAR-3 ovarian. Moreover, the growth in the assay with HS 578T breast is 47.1%; in the assay with NCI/ADR-RES ovarian, 5.02% (active).

In the case of `O=C(Nc1cccc(-n2cc(-c3ccncc3)c(-c3ccc(Cl)c(O)c3)n2)c1)Nc1cc(C(F)(F)F)cc(C(F)(F)F)c1`, the growth is -10.9% (active) in the assay with RPMI-8226 leukemia; -12.2% (active) in the assay with OVCAR-8 ovarian; -32.9% (active) with OVCAR-5 ovarian; 0.865% (active) in the assay on OVCAR-4 ovarian; -24.3% (active) with SK-OV-3 ovarian; 4.8% (active) in the assay with IGROV1 ovarian. The values for the growth in the assay with OVCAR-3 ovarian, in the assay with HS 578T breast and in the assay with NCI/ADR-RES ovarian were -67.5% (active), -26% (active) and 4.72% (active), respectively.

For `Cc1ccc2ccccc2c1C[n+]1ccccc1`, the growth is 80.9% with RPMI-8226 leukemia; 91.7% in the assay on OVCAR-8 ovarian; 116% in the assay on OVCAR-5 ovarian; 91.5% with OVCAR-4 ovarian; 100% in the assay on SK-OV-3 ovarian; 101% in the assay with IGROV1 ovarian. For the same molecule, the figures for the growth in the assay on OVCAR-3 ovarian and with HS 578T breast were 102% and 95.1%, respectively.

Take `Cc1cc(C2(c3cc(C)c(O)cc3C)OS(=O)(=O)c3ccccc32)c(C)cc1O`: the growth in the assay with SR leukemia is 95.3%; with OVCAR-8 ovarian, 103%; in the assay on OVCAR-5 ovarian, 111%; in the assay on SK-OV-3 ovarian it was 101%; in the assay with IGROV1 ovarian, 107%; in the assay with OVCAR-3 ovarian, 107%. The growth was 96.3% in the assay with HS 578T breast and 110% with NCI/ADR-RES ovarian.

On to `COc1ccc(-n2c(=O)sc3c(Cl)nc(C)nc32)c(OC)c1`, for which the growth was 106% in the assay with RPMI-8226 leukemia; 56.9% in the assay with OVCAR-8 ovarian; 92% with OVCAR-5 ovarian; 101% with OVCAR-4 ovarian; 83.8% in the assay on SK-OV-3 ovarian; 28.8% with IGROV1 ovarian. The growth in the assay on OVCAR-3 ovarian is 68.8%; in the assay with HS 578T breast, 93.9%; in the assay with NCI/ADR-RES ovarian, 101%.

For the molecule `COc1ccc(Nc2[nH]n3c(=O)cc(-c4ccccc4)nc3c2C(=O)Nc2ccc(C)cc2)c(OC)c1`, the growth with RPMI-8226 leukemia was 108%; in the assay with OVCAR-8 ovarian, 79.4%; with OVCAR-5 ovarian, 92%; in the assay with OVCAR-4 ovarian, 89.6%; with SK-OV-3 ovarian it was 91.2%; in the assay with IGROV1 ovarian, 102%. Further, the growth in the assay on OVCAR-3 ovarian is 98.7%; with HS 578T breast, 78.1%; in the assay on NCI/ADR-RES ovarian, 108%.

Take `CN(C)CC(C(=O)c1ccccc1)c1ccccc1` (configuration not stated): the growth was -34.4% (active) in the assay on RPMI-8226 leukemia; 9.37% (active) in the assay on OVCAR-8 ovarian; 59.3% with OVCAR-5 ovarian; 43.1% in the assay on OVCAR-4 ovarian; 88.4% in the assay on SK-OV-3 ovarian; 48.6% in the assay with IGROV1 ovarian. Further, the figures for the growth in the assay with OVCAR-3 ovarian, with HS 578T breast and in the assay with NCI/ADR-RES ovarian were -92.6% (active), 60.5% and 17.1%, respectively.

As for `COc1ccc(NC(=O)c2c(Nc3ccc(OC)cc3OC)n[nH]c2N)c(OC)c1`, the growth in the assay with RPMI-8226 leukemia is 91%; with OVCAR-8 ovarian it was 96.4%; in the assay with OVCAR-5 ovarian, 96.3%; in the assay with OVCAR-4 ovarian it was 102%; in the assay on SK-OV-3 ovarian, 92%; with IGROV1 ovarian, 93.7%. In addition, the growth with OVCAR-3 ovarian was 106%; in the assay with HS 578T breast, 96%; with NCI/ADR-RES ovarian, 101%.

In the case of `O=C(c1c[nH]c(=O)c(-c2ccccc2)c1)c1ccccc1O`, the growth was 95.2% with RPMI-8226 leukemia; 85.6% with OVCAR-8 ovarian; 88.5% in the assay on OVCAR-5 ovarian; 95.8% in the assay with OVCAR-4 ovarian; 83.6% in the assay with SK-OV-3 ovarian; 82.7% in the assay on IGROV1 ovarian. Moreover, the growth is 98.4% in the assay with OVCAR-3 ovarian, 80% in the assay on HS 578T breast and 82.4% in the assay with NCI/ADR-RES ovarian.
